Results from PubChem BioAssay (Tox21).
Results filed as inconclusive are left out. Entries that show only a call come without a potency. Calls of active or inactive are those of the source. Calls follow the shape of the dose curve; as a rule, active = well fitted inhibition curve with a large enough effect in the signal ratio in the repeat runs, with a control signal flat; inconclusive = weak or mixed curves, or effect the other way; inactive = flat fitted curve, though single readings scatter; the % refers to the signal ratio.

The molecules below were run against D(2) dopamine receptor (Homo sapiens) (UniProt P14416) (assay: Dopamine D2 receptor (DRD2) small molecule antagonists, cell-based qHTS assay (AID 1963595)). Conditions: HEK293-DRD2 cAMP HTRF antagonist mode; series mostly up to 92.4 µM.
Chain of D(2) dopamine receptor (Homo sapiens) (P14416 whole entry, looked up): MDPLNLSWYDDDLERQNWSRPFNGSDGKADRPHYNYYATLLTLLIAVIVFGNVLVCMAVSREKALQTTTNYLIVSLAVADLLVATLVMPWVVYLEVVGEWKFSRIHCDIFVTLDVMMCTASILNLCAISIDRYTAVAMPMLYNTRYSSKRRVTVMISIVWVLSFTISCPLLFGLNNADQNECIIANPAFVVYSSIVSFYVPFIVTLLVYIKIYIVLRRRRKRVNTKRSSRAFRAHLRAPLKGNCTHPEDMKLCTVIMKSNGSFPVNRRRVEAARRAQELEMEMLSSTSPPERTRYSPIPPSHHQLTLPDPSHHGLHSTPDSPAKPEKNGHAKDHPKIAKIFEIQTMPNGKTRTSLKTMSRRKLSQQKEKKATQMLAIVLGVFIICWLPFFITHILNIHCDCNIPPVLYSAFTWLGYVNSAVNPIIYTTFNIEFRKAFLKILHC
Procedure, shortened: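 Stable D2 receptor HEK293 line, 24 h after seeding. Compound preincubated 10 min, then quinpirole (12 nM) with forskolin analogue NKH477 (200 nM), 30 min, room temperature. Detection by time-resolved FRET of cAMP.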
`CCC(N)(CO)CO` was tested, and the Potency was “inactive”. With `CCCCOC(=O)CCS` the Potency was “inactive”. With `CC(=O)S[C@H](C(=O)N[C@H]1Cc2ccccc2[C@H]2CCC[C@@H](C(=O)O)N2C1=O)C(C)C` the Potency was “inactive”. For `CCCCCCCCCOS(=O)(=O)O`, the Potency was “inactive”. For `COC(=O)c1ccc([N+](=O)[O-])cc1`, the Potency was “inactive”. For `COC(=O)Cc1cccc2ccccc12`, the Potency was “inactive”. In the case of `CCCCCCCCCCCC(=O)OC[C@@H](O)[C@H]1OC[C@H](OCCO)[C@H]1OCCO`, the Potency is reported as “inactive”. `CC(=O)NC(Cc1ccccc1)C(=O)O` (stereo not given) was tested, and the Potency was “inactive”. With `Cc1nc2ccccc2s1` the Potency was “inactive”. With `CCO[Si](C)(C)OCC` the Potency was “inactive”. With `Cc1nc(-c2ccc3c(c2)CCN(CCC2CCC(NC(=O)/C=C/c4ccc(F)cc4)CC2)CC3)no1` (stereo not given) the Potency was “inactive”. For `O=C(O)CCS`, the Potency was “inactive”. In the case of `CCN(CC#N)c1cccc(C)c1`, the Potency is reported as “inactive”. In the case of `O=C(/N=N/C(=O)OCc1ccccc1)OCc1ccccc1`, the Potency is reported as “inactive”. `CC(C)C(=O)O` was tested, and the Potency was “inactive”. For `c1ccc2cc3c4ccccc4c4ccccc4c3cc2c1`, the Potency was “inactive”. `CO[Si](CCCNCCC[Si](OC)(OC)OC)(OC)OC` was tested, and the Potency was “inactive”. With `CCCCCCCCS(=O)(=O)Cl` the Potency was “inactive”. For `C=Cc1ccccn1`, the Potency was “inactive”. `Nc1ccc(S(=O)(=O)Nc2ccc(Cl)nn2)cc1` was tested, and the Potency was “inactive”. In the case of `COC(=O)c1ccccc1C(=O)O`, the Potency is reported as “inactive”. With `CC(=O)SC[C@@H](C)C(=O)N1CCC[C@H]1C(=O)N[C@@H](Cc1ccccc1)C(=O)O` the Potency was “inactive”. With `CCCCCCCCCCCCCC` the Potency was “inactive”. With `COc1cc(/C=C/C(=O)O[C@H]2CC[C@]34C[C@]35CC[C@]3(C)[C@@H]([C@H](C)CCC=C(C)C)CC[C@@]3(C)[C@@H]5CC[C@H]4C2(C)C)ccc1O` the Potency was “inactive”. For `CC/C=C\CCOC(=O)C(C)C`, the Potency was “inactive”. With `O=C1CC2CC1C1CCCC21` (stereo not given) the Potency was “inactive”. For `CC1CNCC(C)O1` (stereo not given), the Potency was “inactive”. With `Cc1ccc(C2OC[C@@H]3OC(c4ccc(C)cc4)O[C@H]([C@H](O)CO)[C@@H]3O2)cc1` (stereo not given in full) the Potency was “inactive”. `CCCCC(O)/C=C(C)/C=C/C=C/C(=O)N1CCCC1=O` (stereo not given) was tested, and the Potency was “inactive”. For `O=C(O)c1cc(=O)[nH]c(=O)[nH]1`, the Potency was “inactive”. With `CC12CCC(C1)C(C)(C)C2O` (stereo not given) the Potency was “inactive”. In the case of `O=C(C(=O)c1ccccc1)c1ccccc1`, the Potency is reported as “inactive”. With `CCOC(=O)c1cc(=O)c2c(OCC(COc3cccc4oc(C(=O)OCC)cc(=O)c34)OC(=O)[C@@H](N)CCCCN)cccc2o1` the Potency was “inactive”. For `COc1ccc(C)cc1`, the Potency was “inactive”. In the case of `O=S(=O)(O)CCN1CCN(CCO)CC1`, the Potency is reported as “inactive”.
